Rows were chosen to be rich in hits. Some 6.8% of all compounds tested hit in one or more screens of this group.
Cy5 interf NS3h = enhances or quenches Cy5 fluorescence in NS3h assay; AID 720488; 16,000 tested, 6% active; fluorescence interference ratio at 100 µM; Cy5-dT15 DNA with NS3h, fluorescence interference; actives lie on both sides; signal over control mean, under 1 quenches;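 active = compound fluorescence over control fluorescence at most 0.8, a quencher, or at least a set upper limit, an enhancer; inactive = ratio between 0.8 and the set upper limit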
HCV NS3h FP = blocks HCV NS3 helicase binding to DNA. inhibition, % at 100 µM. AID 687043. 16,000 tested, 1.6% active. NS3h Cy5-dT15 DNA binding, fluorescence polarization;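 active = inhibition above the average over every tested compound plus 3 SD, cut at about 40% in these data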
HCV NS3h conf = confirmation of hepatitis C virus NS3 helicase inhibitors | NS3h binding to Cy5-dT15 DNA, fluorescence polarization | 240 tested, 20% active | shares compounds with HCV NS3h FP | inhibition, % at 100 µM;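 active = percent inhibition of 50% or more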
SSB FP counter = E. coli SSB-DNA binding inhibition, NS3h counter-screen | shares compounds with HCV NS3h FP | E. coli SSB binding Cy5-dT15, fluorescence polarization | inhibition, % at 100 µM | 240 tested, 40% active | AID 720486;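 active = inhibition of at least 50%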;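 note: displacers lower Cy5 polarization so higher inhibition means more SSB displaced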
Target sequence (P0AGE0 whole entry, looked up): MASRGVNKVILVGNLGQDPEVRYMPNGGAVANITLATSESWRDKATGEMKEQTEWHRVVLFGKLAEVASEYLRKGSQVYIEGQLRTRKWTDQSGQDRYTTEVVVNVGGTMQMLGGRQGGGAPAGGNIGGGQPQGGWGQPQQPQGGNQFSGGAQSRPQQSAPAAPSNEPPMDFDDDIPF
Cy5 SSB fluor CB = counter-screen for HCV NS3 helicase inhibitors: fluorescence interference. shares compounds with HCV NS3h FP. Cy5-dT15/E. coli SSB fluorescence interference; actives lie on both sides. fluorescence interference ratio at 100 µM. 240 tested, 8% active. AID 720487;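 active = fluorescence interference ratio at or above 1.2, signal boosting, or at or below 0.8, signal quenching; inactive = ratio between 0.8 and 1.2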;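 note: ratio of compound well signal to mean negative control signal so 1 means no effect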
Cy5 fluor confirm = confirmation counter-screen for HCV NS3 helicase inhibitors: fluorescence interference; AID 720489; 240 tested, 44% active; shares compounds with HCV NS3h FP; fluorescence interference ratio at 100 µM, hits read low; Cy5-dT15 DNA/NS3h fluorescence interference counterscreen;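 active = fluorescence interference ratio at or below 0.8 quencher or at or above a set limitenhancer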;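 note: ratio of compound fluorescence to mean of negative controls so 1 means no interference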
An asterisk follows results filed as active.

SMILES | Cy5 interf NS3h | HCV NS3h FP | others
O=C(Nc1ccc(Cl)c(Cl)c1)C1CC(=O)N(c2cccc([N+](=O)[O-])c2)C1 (stereo not drawn) | 1.08 | 38.7 | HCV NS3h conf=0.2;SSB FP counter=13.8;Cy5 SSB fluor CB=0.967;Cy5 fluor confirm=0.941
COc1ccc(C(=O)NCCNc2ccc([N+](=O)[O-])cc2)cc1OC | 1.06 | 40.0 | HCV NS3h conf=12.9;SSB FP counter=7.8;Cy5 SSB fluor CB=0.938;Cy5 fluor confirm=0.72*
Cc1ccc(C(=O)NCCC(C)C)cc1[N+](=O)[O-] | 0.953 | 1.3
O=[N+]([O-])c1ccc(/C=C/c2cn(-c3ccccc3)nc2-c2ccc(Cl)cc2)o1 | 1.05 | 6.7
Cc1ccc(C(=O)Nc2ccccc2C(=O)NC(Cc2c[nH]c3ccccc23)C(=O)O)cc1 (stereo not drawn) | 0.983 | 16.6
CC(=O)N(C)C1=C(Cl)C(=O)c2ccccc2C1=O | 0.85 | 90.1* | HCV NS3h conf=84.8*;SSB FP counter=0.5;Cy5 SSB fluor CB=0.973;Cy5 fluor confirm=0.973
CC(=O)COc1ccc2c(oc(=O)c3ccccc32)c1C | 1.04 | 30.1 | HCV NS3h conf=8.7;SSB FP counter=4.1;Cy5 SSB fluor CB=0.968;Cy5 fluor confirm=0.711*
O=C1NC(=O)/C(=C/c2ccc(OC(=O)c3ccccc3I)cc2)S1 | 1.15 | 7.8
CC1CC(C)CN(C(=O)c2ccc(Cl)cc2)C1 (stereo not drawn) | 1.05 | -4.9
O=C(NCCc1ccc(F)cc1)C(=O)NC1CC1 | 1.05 | 6.3
O=C(COc1ccc(Cl)cc1)N(c1ccccc1)c1ccccc1 | 1.06 | 10.7
C=C1c2cc(OC)ccc2NC(=O)N1CC | 1.09 | -1.3
Cc1c(CCNC(=O)NS(=O)(=O)c2ccccc2Cl)c2ccccc2n1Cc1ccccc1 | 0.995 | 15.6
Cc1ccc(-n2c(-c3ccccc3F)nc3c(cnn3-c3ccccc3)c2=O)cc1 | 1.18 | 41.1* | HCV NS3h conf=3.4;SSB FP counter=6.6;Cy5 SSB fluor CB=1.07;Cy5 fluor confirm=0.769*
COc1cc([N+](=O)[O-])ccc1-c1ccc(/C=C2\C(=O)NC(=S)N(c3ccc(C)cc3)C2=O)o1 | 1.12 | 23.3
O=C1NCC(O)=C1C=NCCc1ccc(O)cc1 | 1.06 | 1.9
Cc1ccc(N=Cc2ccc([N+](=O)[O-])s2)c(C)c1 | 0.8* | 28.8
CCN1C(=O)/C(=C\c2cccc(O)c2)SC1=S | 1.01 | 33.5
O=C1C(Cl)=CC(=NS(=O)(=O)c2ccc(Cl)cc2)c2ccccc21 | 0.873 | -4.4
COc1ccc(CNC(=O)COc2ccc(Cl)cc2Br)cc1 | 0.886 | -5.0
COc1cc(/C=C2/SC(=S)N(CCC(=O)Nc3ccc(C(=O)O)cc3)C2=O)cc(OC)c1OC | 0.956 | -0.7
Cc1cccc(N2C(=O)CC(SC(=N)N3N=C(c4cccs4)CC3c3ccc(Br)cc3)C2=O)c1 (stereo not drawn) | 0.928 | 5.0
CN(C)c1ccc(NS(=O)(=O)c2ccc(N3C(=O)CCC3=O)cc2)cc1 | 0.925 | 49.5* | HCV NS3h conf=31.9;SSB FP counter=61.2*;Cy5 SSB fluor CB=1.13;Cy5 fluor confirm=0.964
C=CCNC(=O)C1CC(=O)N(c2ccc(CC)cc2)C1 (stereo not drawn) | 0.995 | 0.3
O=C(CCCN1C(=O)/C(=C\c2cccc(Br)c2)SC1=S)Nc1ccc(C(=O)O)cc1 | 0.989 | 30.1 | HCV NS3h conf=24.5;SSB FP counter=4.1;Cy5 SSB fluor CB=0.975;Cy5 fluor confirm=0.974
SMILES | Cy5 interf NS3h | HCV NS3h FP | others
O=C(/C=C/c1ccco1)Nc1ccc(O)cc1C(=O)O | 1.05 | 61.1* | HCV NS3h conf=39.4;SSB FP counter=92.7*;Cy5 SSB fluor CB=0.905;Cy5 fluor confirm=0.996
O=C1NC(=S)N(c2ccccc2)C(=O)/C1=C/c1ccc(-c2cccc(C(=O)O)c2)o1 | 1.02 | 82.6* | HCV NS3h conf=25.6;SSB FP counter=81.8*;Cy5 SSB fluor CB=0.842;Cy5 fluor confirm=0.794*
O=C1C(Cl)=C(NCc2ccccc2)C(=O)N1c1cccc(Cl)c1Cl | 1.01 | 14.8
Cc1ccc(C2C(=C(O)c3ccccc3)C(=O)C(=O)N2c2cccc(C)c2)cc1 (stereo not drawn) | 1.03 | -10.7
O=C(N/N=C\c1cccs1)/C(=C\c1ccc2c(c1)OCO2)NC(=O)c1ccccc1 | 1.03 | 17.5
Cc1ccc(N2C(=O)NC(=O)/C(=C\c3ccsc3)C2=O)cc1 | 1.23* | 55.4* | HCV NS3h conf=-0.8;SSB FP counter=2.9;Cy5 SSB fluor CB=0.981;Cy5 fluor confirm=0.736*
Cc1ccc(N(CC(=O)Nc2c(C)cccc2C)S(=O)(=O)c2ccc(F)cc2)cc1 | 1.1 | -2.9
CC1S/C(=N\N=C/c2cccs2)NC1=O (stereo not drawn) | 1.06 | 4.1
CN(C)CCNC(=O)c1ccc(F)cc1 | 1.02 | 12.4
Cc1ccc(C(=O)NCCNc2ccc(C(F)(F)F)cc2[N+](=O)[O-])cc1 | 0.925 | 9.6
COc1ccc(-n2nc3cc(C)c(NC(=O)c4ccco4)cc3n2)cc1 | 1.06 | 24.4
CSc1nccn1CC(=O)Nc1ccccc1 | 1.03 | -1.5
Cc1c(OC(C)C(=O)O)ccc2c(-c3ccccc3)cc(=O)oc12 (stereo not drawn) | 1.05 | 0.3
CC(=C(C#N)C#N)c1ccc2c(c1)OCCO2 | 0.974 | 2.0
O=Cc1ccc(OCc2ccc([N+](=O)[O-])cc2)cc1 | 0.594* | 48.6* | HCV NS3h conf=26.7;SSB FP counter=18.7;Cy5 SSB fluor CB=0.921;Cy5 fluor confirm=0.702*
CCCC(=O)N1CCN(c2ccc(C(=O)c3ccc(C)c(C)c3)cc2F)CC1 | 1.05 | -3.9
CCOC(=O)/C(=C\c1ccc(-c2ccc(S(N)(=O)=O)cc2)o1)C(C)=O | 1.02 | 4.1
O=c1[nH]c(=S)n(-c2ccccc2F)c(O)c1C=C1C=CC=N1 | 0.575* | 113.7* | HCV NS3h conf=47.8;SSB FP counter=127.9*;Cy5 SSB fluor CB=0.738*;Cy5 fluor confirm=0.598*
O=C(Cc1cccs1)NCC1CCCO1 (stereo not drawn) | 0.985 | -7.2
CCc1cccc(NC2(c3ccccc3)C(=O)c3ccccc3C2=O)c1 | 0.761* | 68.9* | HCV NS3h conf=10.8;SSB FP counter=17.5;Cy5 SSB fluor CB=0.93;Cy5 fluor confirm=0.938
Cc1ccsc1/C=C1\SC(=S)N(C2CCS(=O)(=O)C2)C1=O (stereo not drawn) | 1.33* | 68.5* | HCV NS3h conf=4.4;SSB FP counter=17.5;Cy5 SSB fluor CB=0.906;Cy5 fluor confirm=0.723*
Cn1c(/C=C/c2ccc(C(=O)c3ccccc3)o2)nc2ccccc21 | 1.11 | 50.8* | HCV NS3h conf=20.3;SSB FP counter=24.8;Cy5 SSB fluor CB=0.915;Cy5 fluor confirm=0.923
COCCN1C(=O)/C(=C\c2ccc(-c3cc(Cl)ccc3Cl)o2)SC1=S | 1.02 | -1.7
COc1ccc(C2CC(C(F)(F)F)n3ncc(C(=O)O)c3N2)cc1OC (stereo not drawn) | 1.01 | -9.6
O=C1NC(=O)N(c2ccccc2)C(=O)/C1=C\c1ccc(-c2cccc(C(=O)O)c2)o1 | 0.984 | 50.8* | HCV NS3h conf=38.3;SSB FP counter=52.7*;Cy5 SSB fluor CB=0.919;Cy5 fluor confirm=0.921
SMILES | Cy5 interf NS3h | HCV NS3h FP | others
Cc1onc(-c2ccccc2Cl)c1C(=O)N1CCN(Cc2ccccc2)CC1 | 0.923 | -9.4
CC(NC(=O)c1ccccc1NC(=O)c1cccnc1)c1ccccc1 (stereo not drawn) | 1 | -2.6
C=CCOc1ccc(C=C2C(=O)NC(=S)NC2=O)cc1OC | 1.03 | 82.3* | HCV NS3h conf=51.0*;SSB FP counter=91.5*;Cy5 SSB fluor CB=0.927;Cy5 fluor confirm=0.768*
Nc1cccc(NC(=O)c2ccco2)c1 | 0.958 | -2.6
O=C1NC(=O)N(c2ccc(Cl)cc2)C(=O)/C1=C/c1ccc(-c2ccc(Cl)c(C(=O)O)c2)o1 | 1.05 | 67.2* | HCV NS3h conf=62.6*;SSB FP counter=76.9*;Cy5 SSB fluor CB=0.937;Cy5 fluor confirm=0.852
CCOc1ccc(C=C2C(=O)NC(=O)NC2=O)cc1OCC | 1.1 | 18.5
O=C1NN(c2ccc(Cl)cc2)C(=O)/C1=C\c1ccc(-c2ccc(Cl)c(C(=O)O)c2)o1 | 0.804* | 52.1* | HCV NS3h conf=36.2;SSB FP counter=28.4;Cy5 SSB fluor CB=0.968;Cy5 fluor confirm=0.916
CCOc1ccc(/C=N/NC(=O)c2cncc(Br)c2)cc1 | 0.797* | 57.5* | HCV NS3h conf=2.3;SSB FP counter=5.3;Cy5 SSB fluor CB=0.963;Cy5 fluor confirm=0.947

Screens (PubChem)
